Experimental findings from PubChem BioAssay (NCI) are described below.

Molecules are shown by their SMILES. Compounds without any hit were thinned out: in the full panel of roughly 83,000, 20% have a hit.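 Method: cells in 96-well plates; compound added at one concentration; 48 h incubation; percent growth measured; values under 10 scored active.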 The source made the active and inactive calls.

The subject of this experiment is HL-60(TB) leukemia. Nature of the experiment: NCI-60 one-dose screen, 48 h (100 = growth as untreated, 0 = no growth, -100 = all killed). As to conditions: 10 µM unless noted.
Consider `O=C1CCc2c(sc3[nH]c(=S)n(Cc4ccccc4)c(=O)c23)C1`, for which the growth is 10.9% (inactive). The same measure for `CCOC(=O)c1c(NC(=O)c2ccc(C(C)(C)C)cc2)sc2cc(O)ccc12`: 67% (inactive). In the case of `CCCCc1n(Cc2ccc3ccccc3c2)cc[n+]1Cc1ccc2ccccc2c1` it was -52.6% (active). In the case of `O=C(Nc1cccc(NC(=O)C2CCCCC2)c1)c1ccccn1`, the growth is 95.4% (inactive).

With `CCN(CC)CCCN1C(=O)c2c(c(C)c3c(oc4ccc(OC)cc43)c2C)C1=O`, the growth was 97.6% (inactive).

For `C=C[C@@H]1C[C@H](O)Cc2c(C)cc(C)cc2N1`, the growth was -16.4% (active). In the case of `O=C(CCCCCCN1CC(=O)N2[C@H](c3ccc(Br)cc3)c3[nH]c4ccccc4c3C[C@@H]2C1=O)NO` it was 5.8% (active). In the case of `CCCCCCN(CCCCCC)CCC(=O)Nc1ccc(S(=O)(=O)c2ccc(NC(=O)CCN(CCCCCC)CCCCCC)cc2)cc1` it was 80% (inactive); in that of `COc1ccc(Nc2c3ccccc3nc3ccccc23)cc1`, 12.8% (inactive); in that of `Nc1nc(NC2CC2)cc(-c2cccc(Cl)c2Cl)n1`, 32.6% (inactive). In the case of `Nc1ccc(C(=O)c2ccc(N)c(Br)c2)cc1Br` it was -16.5% (active); in that of `Fc1cc(-c2nnc3sc(-c4ccc(Cl)cc4)nn23)c(Cl)cc1Cl`, 26.9% (inactive); in that of `COC(=O)[C@]12CC[C@@H](C)[C@H](C)[C@@H]1C1=CC[C@@H]3[C@@]4(C)C[C@@H](O)[C@H](O)[C@@](C)(CO)[C@@H]4[C@H](O)C[C@@]3(C)[C@]1(C)CC2`, -27.4% (active). As to `Brc1ccc(Nc2csc(-c3ccccn3)n2)cc1`, the growth is 99.6% (inactive). The same measure for `O=C(/C=C/c1cccc(Cl)c1)c1cccc(OCCCCOc2cccc(C(=O)/C=C/c3cccc(Cl)c3)c2)c1`: 84.6% (inactive); for `CN(C)c1ccc2[nH]c3c(C(N)=O)cc(=O)c(=O)c=3oc2c1`: -2.19% (active). The same measure for `O=c1[nH]c(=O)[nH]c(=S)[nH]1`: 102% (inactive); for `C=CC[n+]1c(/C=C/C=C2\N(C)c3ccccc3C2(C)C)sc2ccc(OC)cc21`: -21% (active); for `O=C1c2cc3c(cc2-c2c1c1ccc(F)cc1c(=O)n2CCCNCCO)OCO3`: -58.1% (active). The same measure for `Cc1cccc(NC(=O)c2sc3nc4c(cc3c2N)CN(Cc2ccccc2)CC4)c1C`: 7.62% (active). For the compound `O=C(Nc1ccc(Cl)cc1)N1CCN(c2ccc3nncn3n2)CC1`, the growth is -65.2% (active). In the case of `COc1cc(-c2ccc3c(c2)NC(=O)/C3=C\c2ccc[nH]2)ccc1O` it was -12.6% (active). In the case of `CCCCCCCCCCCCCC[N+](C)(C)CCCCCCCCCCCCCC` it was 46.6% (inactive); in that of `Cc1ccccc1CNc1c2ccccc2nc2ccccc12`, 15.3% (inactive).

Take `Nc1ccc2c(c1)/C(=N/O)c1cc([N+](=O)[O-])ccc1-2`: the growth was 64.1% (inactive). Turning to `CN1CCCN(C(c2ccccc2)c2ccc(Br)cc2)CC1` (centres undefined), the growth is 110% (inactive). Regarding `Cc1nc(Nc2ccccn2)sc1C(=O)/C=C/c1ccc(Br)cc1`, the growth was 41.7% (inactive). In the case of `Fc1ccccc1Nc1n[nH]c(=S)s1` it was 112% (inactive); in that of `COc1cc2ncnc(-n3ncc4cc(NC(=O)Nc5ccccc5)ccc43)c2cc1OC`, -15.9% (active); in that of `N#CN1CCC[C@H]1C(=O)N1CCc2c(-c3[nH]nc4ncccc34)cccc21`, -30.7% (active).

In the case of `CC(C)CCC[C@@H](C)[C@H]1CC[C@H]2[C@@H]3CC[C@H]4C/C(=N/O)CC[C@]4(C)[C@H]3CC[C@]12C`, the growth was 104% (inactive). The same measure for `CCCCN(C)N=Nc1ccc(C(N)=O)cc1`: 73.5% (inactive); for `CC1(C)NCCC[C@]2(C)[C@H]3CC=C4[C@@H]5C[C@](C)(COC(=O)c6ccccc6C(=O)O)CC[C@]5(C)CC[C@@]4(C)[C@]3(C)CC[C@@H]12`: 65.3% (inactive); for `COc1ccc(-c2nc3sccn3c2/C=C/C(=O)c2cc(OC)c(OC)c(OC)c2)cc1OC`: 6.14% (active). The same measure for `CN1C(=O)C2(SCC(C(=O)NCc3ccccc3)N2C(=O)C2CCCCC2)c2ccccc21` (centres undefined): 80.4% (inactive). The same measure for `COc1ccc(-c2nc(-c3nc4ccc(C)cc4[nH]3)cc3c2[nH]c2ccccc23)cc1`: 31.4% (inactive).

As for `O=C(NCCc1ccccc1)Nc1ccc2cc3ccc(NC(=O)NCCc4ccccc4)cc3nc2c1`, the growth is -46.9% (active). The same measure for `COc1cc(OCc2cccc(-c3ccc4c(c3)OCCO4)c2C)cc(OC)c1C=O`: 64% (inactive); for `Cn1c(Nc2ccc(C(F)(F)F)cc2)nc2cc(Oc3ccnc(-c4ncc(C(F)(F)F)[nH]4)c3)ccc21`: 30.3% (inactive).
